Experimental data as given in PubChem BioAssay (NCATS).
Records with an inconclusive call do not appear. Values without a mark were called inactive. Activity calls are given as the source filed them. Calls come from the whole dose curve; as a rule, active = well fitted cell-killing curve with a large enough effect; inconclusive = small, poorly fitted or top-dose-only effect; inactive = no such curve, though single readings can be large or run the other way.

Test: qHTS of pediatric cancer cell lines to identify multiple opportunities for drug repurposing: Primary screen for SK-N-SH cells (AID 1347098); note: nearly all actives have a fitted effect of over 65% in size;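 for activity change, negative = cytotoxic: DMSO served as neutral control and bortezomib at 2.3 µM as positive control; % is set by controls: 0 for no effect and ±100 for the full control effect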
Settings: SK-N-SH viability, CellTiter-Glo luminescence, 48 h; series mostly up to 57 µM; activity change, negative = cytotoxic: at the top concentration
How it was run: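 Cells (500-1,000/well) rested 5 h, then received compounds for 48 h; metabolically active cells were measured by CellTiter-Glo luminescence. Final concentrations spanned up to 46 µM (MIPE, 11-point) or 0.59 nM-46 µM (NPC, 8-point) in primary screens, 11-point in follow-ups.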
Potency is the fitted concentration of half-maximal effect.

| SMILES | activity change, negative = cytotoxic | Potency |
| --- | --- | --- |
| Cc1onc(-c2c(Cl)cccc2Cl)c1C(=O)Cl | -20.6% |  |
| CCOC(=O)Oc1ccc(CCNC(=O)[C@H](CCSC)NC(C)=O)cc1OC(=O)OCC | 6.52% |  |
| O=[N+]([O-])c1nccn1CO[C@@H](CO)[C@H](O)CO | 8.44% |  |
| NS(=O)(=O)c1ccc(N2CCCCS2(=O)=O)cc1 | -2.32% |  |
| O=C(O)CCC(=O)OC[C@@H](NC(=O)C(Cl)Cl)[C@H](O)c1ccc([N+](=O)[O-])cc1 | -11.1% |  |
| CC(=O)c1ccc(O)c(C(N)=O)c1 | 6.56% |  |
| O=C1c2ccccc2CCc2ccccc21 | -8.65% |  |
| CCOC(=O)c1ccc(NC(=O)CN2CCCCC2)cc1 | 24.5% |  |
| Cc1c(F)cc2c(=O)c(C(=O)O)cn3c2c1CCC3C (stereo not drawn) | -11.5% |  |
| CC(C)(C)NCC(O)COc1ccccc1OCC1CCCO1 (stereo not drawn) | -3.58% |  |
| Cc1ccc(O)cc1 | 8.42% |  |
| CCCCC(CC)CNC(=O)CC(C)OC(=O)CCC(=O)O (stereo not drawn) | -8.74% |  |
| CCN(CC)CC(=O)OCC(=O)[C@@]1(O)CC[C@H]2[C@@H]3CCC4=CC(=O)CC[C@]4(C)[C@H]3[C@@H](O)C[C@@]21C | 3.55% |  |
| OCCCc1ccccc1 | -18.4% |  |
| O=C(CCCCC(=O)Nc1c(I)cc(I)c(C(=O)O)c1I)Nc1c(I)cc(I)c(C(=O)O)c1I | 1.64% |  |
| Cc1cccc(OCC(O)CNC(C)(C)C)c1C (stereo not drawn) | -13.7% |  |
| Cc1ccc(C(=O)C(=O)O)cc1C | -7.17% |  |
| CC(=O)Nc1c(I)c(NC(C)=O)c(I)c(C(=O)O)c1I | 4.21% |  |
| CC(C)(Oc1ccc(Cl)cc1)C(=O)OCCCOC(=O)C(C)(C)Oc1ccc(Cl)cc1 | -3.18% |  |
| O=C(CO)[C@@H](O)[C@H](O)[C@@H](O)CO | 2.96% |  |

| SMILES | activity change, negative = cytotoxic | Potency |
| --- | --- | --- |
| CCOC(=O)O[C@]1(C(=O)OCCl)CC[C@H]2[C@@H]3CCC4=CC(=O)C=C[C@]4(C)[C@H]3[C@@H](O)C[C@@]21C | -7.65% |  |
| C[C@H]1C[C@H](O)c2ccsc2S1(=O)=O | -7.92% |  |
| CCN(CC)CC(=O)Oc1ccc(NC(C)=O)cc1 | 3.99% |  |
| COC(=O)c1cc(Cl)c(NC(C)=O)cc1OC | -8.09% |  |
| C[N+]1(C)CCC(OC(=O)C(O)(c2ccccc2)C2CCCC2)C1 (stereo not drawn) | 5.36% |  |
| CCOC(=O)C(O)c1ccccc1 (stereo not drawn) | -11.2% |  |
| CCN1CCCC1CN (stereo not drawn) | 8.34% |  |
| Cc1cc2nc3ccc(=[N+](C)C)cc-3sc2cc1N |  | 10.9 µM (active) |
| CCOC(=O)OCC/C(SC(=O)OCC)=C(\C)N(C=O)Cc1cnc(C)nc1N | 1.73% |  |
| CCN(CC)CCN | 4.5% |  |
| CC(C)(C)c1nnc(NS(=O)(=O)c2ccccc2)s1 | -14.2% |  |
| CC(C)C(=O)Nc1cccc(C(F)(F)F)c1 | -11.2% |  |
| CC(C)NCCCC1(C(N)=O)c2ccccc2-c2ccccc21 | -36.2% |  |
| Oc1ccccc1-c1nnco1 | 2.94% |  |
| CN=C(N)NC(=O)Nc1c(C)cccc1C | -2.84% |  |
| Cc1cc(=O)oc2cc(O[C@@H]3SC[C@@H](O)[C@H](O)[C@H]3O)ccc12 | 77.5% |  |
| CN1C(=O)c2ccccc2C1=O | 11.7% [at 115 µM] |  |
| CCN1CCN(C(=O)N[C@@H](C(=O)N[C@@H]2C(=O)N3[C@@H]2SC(C)(C)[C@H]3C(=O)O)c2ccccc2)C(=O)C1=O | 0.97% |  |
| O=C(C1CCCCC1)N1CC(=O)N2CCCc3ccccc3C2C1 (stereo not drawn) | -21.7% |  |

Test: qHTS of pediatric cancer cell lines to identify multiple opportunities for drug repurposing: Primary screen for NB1643 cells (AID 1347099); note: nearly all actives have a fitted effect of over 50% in size;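 for activity change, negative = cytotoxic: plate controls were DMSO neutral control for no effect and bortezomib positive control for full effect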
Settings: NB1643 neuroblastoma viability, CellTiter-Glo luminescence, 48 h; series mostly up to 46 µM; activity change, negative = cytotoxic: at the top concentration
How it was run: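 Primary screen of approved and investigational compounds on cells in growth media at 37 degrees C, 5% CO2. MIPE set at 11-point and NPC set at 8-point dilutions; viability scored by ATP-based luminescence at 48 hours.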

| SMILES | activity change, negative = cytotoxic | Potency |
| --- | --- | --- |
| Cc1onc(-c2c(Cl)cccc2Cl)c1C(=O)Cl | 10.8% |  |
| CCOC(=O)Oc1ccc(CCNC(=O)[C@H](CCSC)NC(C)=O)cc1OC(=O)OCC | -1.36% |  |
| O=[N+]([O-])c1nccn1CO[C@@H](CO)[C@H](O)CO | -3.96% |  |
| NS(=O)(=O)c1ccc(N2CCCCS2(=O)=O)cc1 | 16.1% |  |
| O=C(O)CCC(=O)OC[C@@H](NC(=O)C(Cl)Cl)[C@H](O)c1ccc([N+](=O)[O-])cc1 | 12.9% |  |
| CC(=O)c1ccc(O)c(C(N)=O)c1 | 12.2% |  |
| O=C1c2ccccc2CCc2ccccc21 | 9.51% |  |
| CCOC(=O)c1ccc(NC(=O)CN2CCCCC2)cc1 | 14.3% |  |
| Cc1c(F)cc2c(=O)c(C(=O)O)cn3c2c1CCC3C (stereo not drawn) | 4.07% |  |
| CC(C)(C)NCC(O)COc1ccccc1OCC1CCCO1 (stereo not drawn) | 14.4% |  |
| Cc1ccc(O)cc1 | 15.7% |  |
| CCCCC(CC)CNC(=O)CC(C)OC(=O)CCC(=O)O (stereo not drawn) | 23.4% |  |
| CCN(CC)CC(=O)OCC(=O)[C@@]1(O)CC[C@H]2[C@@H]3CCC4=CC(=O)CC[C@]4(C)[C@H]3[C@@H](O)C[C@@]21C | 15.7% |  |
| OCCCc1ccccc1 | 5.21% |  |
| O=C(CCCCC(=O)Nc1c(I)cc(I)c(C(=O)O)c1I)Nc1c(I)cc(I)c(C(=O)O)c1I | 17.1% |  |
| Cc1cccc(OCC(O)CNC(C)(C)C)c1C (stereo not drawn) | 5.04% |  |
| Cc1ccc(C(=O)C(=O)O)cc1C | 4.92% |  |
| CC(=O)Nc1c(I)c(NC(C)=O)c(I)c(C(=O)O)c1I | 8.07% |  |
| CC(C)(Oc1ccc(Cl)cc1)C(=O)OCCCOC(=O)C(C)(C)Oc1ccc(Cl)cc1 | 20.1% |  |
| O=C(CO)[C@@H](O)[C@H](O)[C@@H](O)CO | 12.1% |  |

| SMILES | activity change, negative = cytotoxic | Potency |
| --- | --- | --- |
| CCOC(=O)O[C@]1(C(=O)OCCl)CC[C@H]2[C@@H]3CCC4=CC(=O)C=C[C@]4(C)[C@H]3[C@@H](O)C[C@@]21C | 13.4% |  |
| C[C@H]1C[C@H](O)c2ccsc2S1(=O)=O | 1.93% |  |
| CCN(CC)CC(=O)Oc1ccc(NC(C)=O)cc1 | 11.6% |  |
| COC(=O)c1cc(Cl)c(NC(C)=O)cc1OC | 18.9% |  |
| C[N+]1(C)CCC(OC(=O)C(O)(c2ccccc2)C2CCCC2)C1 (stereo not drawn) | 10.1% |  |
| CCOC(=O)C(O)c1ccccc1 (stereo not drawn) | 0% |  |
| CCN1CCCC1CN (stereo not drawn) | -1.18% |  |
| Cc1cc2nc3ccc(=[N+](C)C)cc-3sc2cc1N |  | 5.96 µM (active) |
| CCOC(=O)OCC/C(SC(=O)OCC)=C(\C)N(C=O)Cc1cnc(C)nc1N | 11.5% |  |
| CCN(CC)CCN | 3.34% |  |
| CC(C)(C)c1nnc(NS(=O)(=O)c2ccccc2)s1 | 18.7% |  |
| CC(C)C(=O)Nc1cccc(C(F)(F)F)c1 | 17.8% |  |
| CC(C)NCCCC1(C(N)=O)c2ccccc2-c2ccccc21 | 11.9% |  |
| Oc1ccccc1-c1nnco1 | 3.54% |  |
| CN=C(N)NC(=O)Nc1c(C)cccc1C | 13.4% |  |
| Cc1cc(=O)oc2cc(O[C@@H]3SC[C@@H](O)[C@H](O)[C@H]3O)ccc12 | 11.5% |  |
| CN1C(=O)c2ccccc2C1=O | 12.1% [at 92.7 µM] |  |
| CCN1CCN(C(=O)N[C@@H](C(=O)N[C@@H]2C(=O)N3[C@@H]2SC(C)(C)[C@H]3C(=O)O)c2ccccc2)C(=O)C1=O | 6.58% |  |
| O=C(C1CCCCC1)N1CC(=O)N2CCCc3ccccc3C2C1 (stereo not drawn) | 3.82% |  |
